# A3A deaminase – inhibitors of human APOBEC3A DNA deaminase; recombinant A3A, FAM/TAMRA ssDNA deamination fluorescence; inhibition, % at 20 µM; 0.41% of 330,000 active;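 active means at least 40% inhibition at 20 µM here, with at most 30% in a related deaminase screen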;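 further: plate controls were A3A with DMSO for no effect and wells lacking A3A enzyme for full effect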
# APOBEC3G inh – blocks human APOBEC3G single-stranded DNA deamination; Q9HC16; inhibition, % at 20 µM; AID 493012; 0.28% of 330,000 active; recombinant A3G, ssDNA deamination FAM/TAMRA fluorescence;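 active means inhibition of at least 40% at 20 µM, with no more than 30% in the related APOBEC3A deaminase screen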;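 further: plate controls were DMSO wells with A3G for no effect and wells lacking A3G enzyme for full effect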
# aDG glyco up – alpha-DG glycosylation activation; Pro5-aDG cells, alpha-DG glycosylation AlphaScreen (IIH6); 0% Pro5, 100% B10-LARGE cell signal; activation, % at 10 µM; 0.22% of 360,000 active; AID 624168;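 active means activation of at least 8% versus controls, or a plate z-score of at least 8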;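 further: Pro5 are CHO cells carrying HIG-tagged alpha-DG that lacks glycosylation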
# ALR H2O2 inh – inhibitors of human sulfhydryl oxidase ALR. AID 485317. P55789. inhibition, % (test concentration not listed). 3.8% of 290,000 active. purified ALR, DTT oxidation, H2O2 HRP-luminol luminescence;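 active means mean replicate inhibition above about 79%, with every replicate also reaching it, limit read from the data; inconclusive means only one of the two criteria met; inactive means mean below limit and not every replicate reaching it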
# Target sequence (P55789 whole entry, looked up): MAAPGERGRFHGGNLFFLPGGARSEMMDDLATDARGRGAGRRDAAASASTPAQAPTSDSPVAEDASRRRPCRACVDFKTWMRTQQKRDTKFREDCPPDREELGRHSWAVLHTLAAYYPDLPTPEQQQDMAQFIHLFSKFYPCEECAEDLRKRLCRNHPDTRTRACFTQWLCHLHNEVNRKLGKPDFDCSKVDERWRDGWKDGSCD
# rCAG binder – molecules binding r(CAG) RNA repeats; r(CAG) RNA repeat, TO-PRO-1 dye displacement fluorescence; inhibition, % at 3 µM; 1.3% of 370,000 active;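 active means inhibition above the plate cutoff, the mean of all test compounds on that plate plus 3 SD, cut at about 35% in these data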;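 further: 0% = DMSO alone and 100% = 100 µM mitoxantrone as full dye displacement; higher means more dye released from RNA so lower well fluorescence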
# PHOSPHO1 inh – PHOSPHO1 (human) inhibition; recombinant PHOSPHO1, absorbance phosphatase assay; Q8TCT1; 1.1% of 290,000 active; inhibition, % at 13.3 µM; in the data active means inhibition above about 60%
# Target sequence (Q8TCT1 whole entry, looked up): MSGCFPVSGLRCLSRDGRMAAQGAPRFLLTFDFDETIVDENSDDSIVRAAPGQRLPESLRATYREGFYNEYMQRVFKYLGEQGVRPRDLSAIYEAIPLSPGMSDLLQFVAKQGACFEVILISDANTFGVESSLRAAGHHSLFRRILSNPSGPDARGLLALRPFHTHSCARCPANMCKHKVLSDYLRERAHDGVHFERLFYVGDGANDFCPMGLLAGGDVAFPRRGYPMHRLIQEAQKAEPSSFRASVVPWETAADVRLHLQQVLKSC
# The depositor's hits bear a star; ? = inconclusive; nt = not tested or not shown. Most compounds without a hit are left out; they make up all but 5.4% or so of the library.
SMILES,A3A deaminase,APOBEC3G inh,aDG glyco up,ALR H2O2 inh,rCAG binder,PHOSPHO1 inh
Cn1c(=S)[nH]c2cccnc21,1,-4,0,97*,2,25
COc1ccccc1N1CCN(S(=O)(=O)c2ccccc2)CC1,0,-6,0,98*,-3,-14
Nc1nnc(-c2ccco2)s1,0,-3,0,3,-1,-29
C=CCn1c(COc2ccc(C)cc2)nnc1SCC(=O)Nc1cc(Cl)cc(Cl)c1,nt,nt,nt,nt,5,nt
CCCc1c(C(=O)N/N=C(\C)CCc2ccccc2)nnn1-c1nonc1N,0,14,0,-6,-3,67*
COc1ccc(Cl)cc1Nc1nc(-c2sc(NC(=O)C(C)(C)C)nc2C)cs1,-3,7,4,15,34,101*
Cc1ccccc1C(=O)Nc1cccc(N)c1,-1,-4,0,-3,3,2
CC(=O)Nc1ccc(SCC(=O)NC(=O)c2ccccc2Br)cc1,-3,-7,0,98*,3,nt
CN(CCOC(=O)c1cc2ccccc2o1)C1CN(Cc2cn(Cc3ccccc3F)nn2)S(=O)(=O)C1 (centres undefined),nt,nt,nt,nt,-1,nt
CCc1ccc(-c2nc(CS(=O)CC(=O)NCc3ccc4c(c3)OCO4)c(C)o2)cc1 (centres undefined),-4,-2,0,99*,2,44
O=C1CC(c2ccc3c(c2)OCO3)Sc2nc3ccccc3n21 (centres undefined),-6,-10,0,4,0,97*
CCOC(=O)[C@]12CCCC3=C1N(CCC3)C(=O)[C@@H](CC(=O)N1CCCC1)C2,nt,nt,nt,nt,0,nt
COC(=O)Cc1cc(=O)n2[nH]c(C)c(-c3ccccc3)c2n1,0,1,0,48,16,-1
Oc1ccc(Nc2nc(-c3ccc(O)cc3)cs2)cc1,-2,-4,0,100*,7,27
O=C(CSc1nc2ccccc2s1)NC1CCCc2ccccc21 (centres undefined),3,-1,0,nt,5,1
O=c1c2ccccc2[nH]c2ccc(O)cc12,21,20,0,87*,9,0
Cc1ccc(CCNC(=O)CS(=O)Cc2nc(-c3ccccc3Cl)oc2C)cc1 (centres undefined),-1,0,0,99*,0,15
COC(=O)c1ccccc1NC(=S)NC(=O)COc1ccc(C(C)C)cc1,6,-1,0,nt,-1,6
c1ccc2c(c1)OCC(c1nn3c(Cn4nnc5ccccc54)nnc3s1)O2 (centres undefined),2,19,1,-4,6,62*
O=C(Nc1ccc(CN2CCOCC2)cc1)c1ccco1,-1,-5,0,77*,-2,nt
CCOC(=O)[C@@]12CCCC3=C1N(CCC3)C(=O)[C@H]2CC(=O)NCCCOC,nt,nt,nt,nt,-1,nt
COC(=O)c1c(-c2ccc(OC)cc2)c2c(c3c4cc(OC)ccc4n(C(=O)c4ccccc4)c13)C(=O)N(C)C2,nt,nt,nt,nt,17,nt
CN(C)[C@H]1CCN(c2ccc3c(c2)O[C@H]2CCN(C2)S3(=O)=O)C1,nt,nt,nt,nt,5,nt
Cc1cc(NC(=O)c2cc(-c3ccccc3Cl)nc3ccccc23)no1,-3,-5,0,-2,7,28
COc1ccccc1NC(=O)CSCC(N)=O,-2,-3,1,94*,0,-21
SMILES,A3A deaminase,APOBEC3G inh,aDG glyco up,ALR H2O2 inh,rCAG binder,PHOSPHO1 inh
Cc1[nH]c2ccc(C(=O)N3CCC(C(N)=O)CC3)cc2c1C,-2,-2,0,?,2,nt
Cc1cc(Oc2cccnc2)ccc1NC(=O)Cc1c[nH]c2ccccc12,nt,nt,nt,nt,7,nt
CCn1c(-c2ccc3[nH]c(C)c(C)c3c2)n[nH]c1=S,-3,30,0,98*,1,94*
O=C(c1cccs1)N1CC[C@H]2[C@H](CCCN2Cc2cc(F)cc(F)c2)C1,nt,nt,nt,nt,2,nt
O=C(C1CC(=O)N(c2ccc3c(c2)OCCO3)C1)N1CCN(c2ccccc2)CC1 (centres undefined),16,-5,0,nt,0,28
COC(=O)CCN1CCSCCS1(=O)=O,nt,nt,nt,nt,-1,nt
FC(F)(F)c1cc(Oc2ccc(Cl)cc2)nc(-c2ccccn2)n1,0,-2,0,3,-2,73*
CC(=O)Nc1ccc(S(=O)(=O)NNC(=O)c2ccc([N+](=O)[O-])cc2)cc1,-4,-16,0,72,-3,19
CN=c1sc2c(n1C)C(=O)c1ccccc1C2=O,nt,nt,13*,nt,4,nt
O=C(Cn1nnc(-c2ccc(N3CCOCC3)cc2)n1)c1cccc(F)c1,nt,nt,nt,nt,4,nt
O=C(CSc1nccc(=O)[nH]1)Nc1ccc(F)c([N+](=O)[O-])c1,-3,-9,0,0,6,3
O=C(C1CCC1)N1CCc2cc(S(=O)(=O)N3CCCC3)ccc21,nt,nt,nt,nt,1,nt
C[C@H](O)[C@@H]1CN2CCc3c([nH]c4c(-c5ccc6c(c5)OCO6)cccc34)[C@@H]2C[C@@H]1N(C)C(=S)NCCc1ccccc1,nt,nt,nt,nt,8,nt
COc1ccc(Nc2nnc(-c3ccc4c(c3)OCO4)o2)cc1,nt,nt,nt,nt,5,nt
CC(=O)c1cc(C(=O)Nc2ccc(C(=O)O)cc2)oc1C,-5,-9,0,19,4,15
CC(=O)Nc1ccc(N2C(=O)CSC2c2ccc([N+](=O)[O-])cc2)cc1 (centres undefined),2,-3,0,?,-2,7
COc1cc(C(=O)N/N=C/c2cccc(Oc3ccccc3)c2)ccc1O,0,-6,0,85*,9,36
CC(C)c1ccc(NC(=O)CSc2nc(=O)n(CCCN3CCOCC3)c3c2CCCC3)cc1,2,7,0,99*,-7,nt
Cc1ccc(NC(=S)NNC(=O)c2nn(C)cc2Cl)cc1,-3,1,0,91*,3,-4
CCCNC(=O)C[C@H]1CC[C@H]2[C@@H](COc3ccc(NC(=O)c4cncs4)cc3C(=O)N2C)O1,nt,nt,nt,nt,0,nt
c1csc(CSc2nc3ccccc3s2)c1,-3,-6,0,94*,-1,14
COC(=O)c1cc2c(c3c4cc(C)ccc4n(C(=O)c4ccccc4)c13)C(=O)N(Cc1ccccc1)C2,nt,nt,nt,nt,10,nt
O=C(CCNc1ccccc1)c1cccc([N+](=O)[O-])c1,0,-1,0,98*,4,23
COc1ccc(Cc2nnc(N/N=C/c3ccc(N(C)C)cc3)[nH]c2=O)cc1OC,-4,-6,0,99*,14,23
O=C(NCC1CCN(C(=O)C(=O)c2cc3ccccc3o2)CC1)c1ccc2c(c1)OCCCO2,nt,nt,nt,nt,2,nt
COP(=O)(O)C(C)NC(=O)OCc1ccccc1 (centres undefined),nt,nt,nt,nt,0,nt
COc1ccccc1NC(=S)Nc1ccccn1,-3,-9,0,82*,-1,-1
